HCV NS3h FP – blocks HCV NS3 helicase binding to DNA. NS3h Cy5-dT15 DNA binding, fluorescence polarization. inhibition, % at 100 µM. 1.6% of 16,000 active. AID 687043;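 active = inhibition above the average over every tested compound plus 3 SD, cut at about 40% in these data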
Cy5 interf NS3h – enhances or quenches Cy5 fluorescence in NS3h assay | Cy5-dT15 DNA with NS3h, fluorescence interference; actives lie on both sides; signal over control mean, under 1 quenches | fluorescence interference ratio at 100 µM | 6% of 16,000 active | AID 720488;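 active = compound fluorescence over control fluorescence at most 0.8, a quencher, or at least a set upper limit, an enhancer; inactive = ratio between 0.8 and the set upper limit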
Active calls of the source: *. Shown are actives, neighbours in structure and some others; about 7.6% of the full set was active somewhere.

SMILES | HCV NS3h FP | Cy5 interf NS3h
COC(=O)c1ccccc1NS(=O)(=O)c1ccc(NC(C)=O)cc1 | -7.3 | 1.02
O=C(Nc1cc(Cl)cc(Cl)c1)c1ccc2ccccc2c1 | 19.4 | 1.26*
CCN1C(=O)/C(=C\c2cc(OC)ccc2OC)SC1=S | 8.7 | 0.759*
COc1ccc2oc(=O)c(C(=O)Nc3ccc(Cl)c(Cl)c3)cc2c1 | 2.2 | 0.971
CCCOC(=O)c1cccc(NC(=O)COc2ccc(C)cc2Br)c1 | 8.3 | 0.99
CS(=O)(=O)N(CC(O)Cn1c2ccc(Cl)cc2c2cc(Cl)ccc21)c1ccccc1 (stereo not given) | 12.8 | 0.949
O=C(NCCCO)/C(=C/c1ccc(-c2cccc([N+](=O)[O-])c2)o1)NC(=O)c1ccccc1 | 8.8 | 0.789*
COc1cc(NC(=O)COc2ccc3ccccc3c2)cc(OC)c1 | 18.2 | 1.07
COCCCNC(=O)CN(c1cc(OC)ccc1OC)S(C)(=O)=O | 5.3 | 1.05
COCCN1C(=O)c2ccc3c4c(ccc(c24)C1=O)CC3 | 9.2 | 0.962
Cc1c(OCC(=O)c2ccccc2)ccc2c1oc(=O)c1ccccc12 | 14.2 | 0.978
COc1ccc(NC2=C(Cl)C(=O)N(c3cccc(C)c3C)C2=O)cc1 | 3.6 | 0.894
CC(NC(=O)c1cc2nc(-c3ccco3)cc(C(F)(F)F)n2n1)C1CC2CCC1C2 (stereo not given) | 19.5 | 0.699*
N/N=C1\NC(=O)C(Cc2cccc([N+](=O)[O-])c2)S1 (stereo not given) | 9.9 | 1.06
O=C(NCCCN1CCOCC1)/C(=C/c1ccc(-c2cccc([N+](=O)[O-])c2)o1)NC(=O)c1ccccc1 | 5.2 | 0.866
COc1cccc(NC(=S)NC(NC(=O)c2ccc(Br)cc2)C(Cl)(Cl)Cl)c1 (stereo not given) | 6.4 | 1.02
O=C(Nc1ccc(S(=O)(=O)N2CCCCC2)cc1)c1ccc(F)cc1 | 8.6 | 0.915
O=C(NCCCN1CCOCC1)/C(=C/c1cccc(Oc2ccccc2)c1)NC(=O)c1ccccc1 | 7.0 | 0.891
CCOC(=O)C1=C(C)NC(=O)NC1c1cn(-c2ccccc2)nc1-c1cccc([N+](=O)[O-])c1 (stereo not given) | 4.5 | 0.897
O=C(c1ccccc1)N1CCN(C(=O)c2nn3c(C(F)(F)F)cc(-c4cccs4)nc3c2Br)CC1 | 9.6 | 0.71*
COc1ccccc1OCCCCOc1ccc(Cl)c(C)c1 | 5.6 | 0.918
COc1ccccc1C(=O)Nc1ccc(-c2cc3ccccc3oc2=O)cc1 | -30.3 | 0.763*
Cc1ccccc1NC(=O)c1ccc(-c2ccccc2)cc1 | 11.7 | 1.1
C=CCc1ccccc1OCc1nnc(NC(=O)Nc2ccccc2)s1 | 8.8 | 0.93
COc1ccc(/C=C/C(=O)N2CCCCCC2)cc1Br | 2.7 | 0.957
SMILES | HCV NS3h FP | Cy5 interf NS3h
Cc1ccc2oc(C(Cl)(Cl)Cl)cc(=O)c2c1 | -2.5 | 0.598*
O=C1S/C(=C\c2ccc(Br)o2)C(=O)N1c1ccc(Cl)cc1 | 4.2 | 0.914
CN1C(=O)C(=Cc2ccc(OCc3cccc(C(=O)O)c3)cc2)C(=O)N(C)C1=O | 5.7 | 1.04
O=C(COc1cccc2ccccc12)NCc1ccco1 | 4.2 | 0.892
O=C1C(=O)N(Cc2ccccc2)C(c2cccc(F)c2)C1=C(O)c1ccccc1 (stereo not given) | -14.1 | 0.964
COC(=O)c1cccc(NC(=O)c2ccc[n+]([O-])c2)c1 | 4.0 | 1.05
CCOC(=O)C1=C(O)/C(=C/c2ccc(O)cc2)SC1=Nc1cccc(Cl)c1 | 62.6* | 1.14
O=C(CSc1nsc(SCC(=O)Nc2ccccc2F)n1)Nc1ccccc1F | -0.7 | 0.997
COC(=O)c1ccc(COc2ccc3c(oc(=O)c4ccccc43)c2C)cc1 | -3.6 | 1.05
Cc1ccc(/C=C2/NC(=S)NC2=O)s1 | 20.1 | 1.15
Cc1ccc(-c2ccccc2)n1-c1ccccc1C(=O)O | 7.3 | 1.06
Cc1ccc(Cc2ccccc2C(=O)O)cc1Cl | 0.7 | 0.981
CCOC(=O)c1ccc(NC(=O)c2ccc(S(=O)(=O)N(C)C)cc2)cc1 | 6.0 | 1.01
Cc1ccc(C(=O)NCCC(C)C)cc1[N+](=O)[O-] | 1.3 | 0.953
CCOc1cc(C2C3=C(CC(C)(C)CC3=O)NC3=C2C(=O)c2ccccc23)ccc1O (stereo not given) | 4.4 | 1.2*
COC(=O)c1cc(Nc2nc3ccccc3nc2NS(=O)(=O)c2ccccc2)ccc1Cl | 21.3 | 0.689*
COc1cc(/C=N\N2C(=O)CSC2=S)ccc1OCCOc1ccc(C(C)(C)C)cc1 | 10.9 | 1.11
O=C(NCC1CCS(=O)(=O)C1)OC1CCCCC1 (stereo not given) | -0.7 | 1.05
Cc1ccc(C(=O)CSc2nc3ccccc3c(=O)n2-c2ccccc2)cc1 | 21.8 | 1
O=C(Cc1cccc2c(S(=O)O)cccc12)NC(c1ccccc1)c1ccccc1 | 8.2 | 1.05
O=C(COc1cccc2ccccc12)NCC1CCCO1 (stereo not given) | 10.5 | 0.772*
CS(=O)(=O)N1CCN(C(=O)c2ccc(-c3ccccc3)cc2)CC1 | 0.3 | 0.622*
Cc1cc(OCC(=O)Nc2ccccc2[N+](=O)[O-])cc(C)c1Cl | 16.8 | 0.732*
Cc1c(Br)c(C(F)(F)F)nn1CC(=O)N(C)c1ccccc1 | 6.8 | 0.55*

From PubChem BioAssay
